According to PubChem BioAssay (NCATS):
Results filed as inconclusive are left out. Activity calls are given as the source filed them. The call rests on the fitted dose curve; in most records, active means well fitted curve in the direction sought with a large enough effect; inconclusive means small, poorly fitted or top-dose-only effect, or another doubt; inactive means no such curve, though single readings can be large; an effect the other way counts as inactive or inconclusive.

Columns and labels:
[1] = system: UISO; experiment: qHTS assay to identify novel small-molecules to repurpose for Merkel cell carcinoma treatment (AID 1296009); conditions: MCC and control cell lines, CellTiter-Glo viability, 72 h; series mostly up to 46 µM; further: nearly all actives have a fitted effect of over 60% in size
Procedure, shortened: (§1)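 Cells exposed to NPC (8-point) and MIPE (11-point) compound dilutions for 72 hr at 37 degree celsius; viability read by CellTiter-Glo luminescence, normalized to no-cell and DMSO in-plate controls.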

[2] = system: MKL-2; experiment: as above; conditions: MCC and control cell lines, CellTiter-Glo viability, 72 h; series mostly up to 46 µM
Procedure, shortened: as §1

[3] = system: WaGa; experiment: as above; conditions: MCC and control cell lines, CellTiter-Glo viability, 72 h; series mostly up to 46 µM
Procedure, shortened: as §1

[4] = system: MKL-1; experiment: as above; conditions: MCC and control cell lines, CellTiter-Glo viability, 72 h; series mostly up to 46 µM
Procedure, shortened: as §1

[5] = system: C33A; experiment: Primary qHTS to identify gynecologic anti-cancer compounds using libraries of approved drugs and bioactive compounds (AID 1345084); conditions: Gynecologic cancer cell panel viability, ATPlite luminescence, 48 h; series mostly up to 57.5 µM; further: nearly all actives have a fitted effect of over 55% in size
Procedure, shortened: (§2)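 Five-point cytotoxicity, 48 h drug exposure at 37 C, 5% CO2, on cells seeded 16 h beforehand. ATP content read by ATPlite luminescence.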

[6] = system: CASKI; experiment: as above; conditions: Gynecologic cancer cell panel viability, ATPlite luminescence, 48 h; series mostly up to 57.5 µM
Procedure, shortened: as §2

[7] = system: Hek293T; experiment: as above; conditions: Gynecologic cancer cell panel viability, ATPlite luminescence, 48 h, control line for the selectivity index; series mostly up to 57.5 µM
Procedure, shortened: as §2

[8] = system: OV90; experiment: as above; conditions: Gynecologic cancer cell panel viability, ATPlite luminescence, 48 h; series mostly up to 57.5 µM
Procedure, shortened: as §2

[9] = system: PA-1; experiment: as above; conditions: Gynecologic cancer cell panel viability, ATPlite luminescence, 48 h; series mostly up to 57.5 µM
Procedure, shortened: as §2

[10] = system: SKOV3; experiment: as above; conditions: Gynecologic cancer cell panel viability, ATPlite luminescence, 48 h; series mostly up to 57.5 µM
Procedure, shortened: as §2

[11] = system: Tov-21-G; experiment: as above; conditions: Gynecologic cancer cell panel viability, ATPlite luminescence, 48 h; series mostly up to 57.5 µM
Procedure, shortened: as §2

[12] = system: Tov112D; experiment: as above; conditions: Gynecologic cancer cell panel viability, ATPlite luminescence, 48 h; series mostly up to 57.5 µM
Procedure, shortened: as §2

[13] = system: Es-2; experiment: as above; conditions: Gynecologic cancer cell panel viability, ATPlite luminescence, 48 h; series mostly up to 57.5 µM
Procedure, shortened: as §2

[14] = system: HeLa; experiment: as above; conditions: Gynecologic cancer cell panel viability, ATPlite luminescence, 48 h; series mostly up to 57.5 µM
Procedure, shortened: as §2

[15] = system: JEG-3; experiment: as above; conditions: Gynecologic cancer cell panel viability, ATPlite luminescence, 48 h; series mostly up to 57.5 µM
Procedure, shortened: as §2
Potency means the concentration at half of the fitted maximal effect.

COc1cc(O)c2c(c1)C1OC1C[C@H](O)[C@H](O)C(=O)C=CC[C@H](C)OC2=O (stereo partly specified)
Potency [1]: 20.9 µM (active)

COc1ccc(C[C@@H](C)[C@@H](C)Cc2ccc(OC)c(OC)c2)cc1OC
Potency [2]: 3.72 µM (active)
Potency [1]: 1.32 µM (active)
Potency [3]: 0.833 µM (active)

c1cncc(CN2CCC(n3ncc4c(N5CCOCC5)nc(-c5ccc6[nH]ccc6c5)nc43)CC2)c1
Potency [4]: inactive
Potency [5]: 31.6 µM (active)
Potency [6]: 10 µM (active)
Potency [7]: 11.2 µM (active)
Potency [8]: 22.4 µM (active)
Potency [9]: 17.8 µM (active)
Potency [10]: 10 µM (active)
Potency [11]: 12.6 µM (active)
Potency [12]: 28.2 µM (active)

Oc1ccc(-c2ccc(-c3cc(Nc4cccc(CNC5CC5)c4)n[nH]3)cc2)c(O)c1
Potency [4]: 6.62 µM (active)
Potency [1]: 5.26 µM (active)

COc1cc(OC)c(C=CS(=O)(=O)Cc2ccc(OC)c(NCC(=O)O)c2)c(OC)c1
Potency [2]: 0.0935 µM (active)

C=CC(=O)N1CCc2ccc(-n3c(=O)ccc4cnc5ccc(-c6cnn(C)c6)cc5c43)cc21
Potency [4]: 1.87 µM (active)
Potency [2]: 1.87 µM (active)
Potency [1]: 6.62 µM (active)

CCNC(=O)c1cc2c(-c3cc(OCCN4CCCC4)c(Cl)cc3Cl)nc(N)nc2s1
Potency [2]: inactive
Potency [1]: 2.96 µM (active)
Potency [3]: 1.18 µM (active)

Cc1[nH]c(C=C2C(=O)Nc3ccccc32)c(C)c1CCC(=O)O
Potency [4]: 0.372 µM (active)
Potency [1]: 0.469 µM (active)
Potency [3]: 0.187 µM (active)

CCNC(=O)Nc1ccc(-c2nc3c(c(N4CCOC[C@H]4C)n2)CCN(C2COC2)C3)cc1
Potency [2]: inactive
Potency [1]: 3.72 µM (active)

Cc1cnn(C)c1C(=O)Nc1cc(Nc2ccc3c(C=Cc4ccccn4)n[nH]c3c2)ccc1F
Potency [1]: 16.6 µM (active)

NC(=O)Nc1sc(-c2ccc(F)cc2)cc1C(N)=O
Potency [1]: 4.69 µM (active)
Potency [3]: 5.26 µM (active)

Cc1ncc(-c2ccnc(Nc3ccc(S(C)(=O)=O)cc3)n2)n1C(C)C
Potency [6]: 7.08 µM (active)
Potency [13]: 10 µM (active)
Potency [14]: 7.08 µM (active)
Potency [7]: 5.01 µM (active)
Potency [15]: inactive
Potency [9]: 5.01 µM (active)
Potency [11]: 10 µM (active)
Potency [12]: 10 µM (active)

CCc1ccc(C(=O)Nc2cc(CN3CCN(C)CC3)cc(C(F)(F)F)c2)cc1C#Cc1cnc2ccnn2c1
Potency [2]: 18.7 µM (active)
Potency [8]: inactive

COc1cc(OC)cc(-c2ccc3ncc4ccc(=O)n(-c5ccc(N6CCNCC6)c(C(F)(F)F)c5)c4c3c2)c1
Potency [4]: 18.7 µM (active)
Potency [2]: 8.33 µM (active)
Potency [1]: 16.6 µM (active)

CNC(=O)c1ccc(Nc2cc(Nc3ccccc3S(=O)(=O)C(C)C)c3cc[nH]c3n2)nc1
Potency [4]: 2.64 µM (active)
Potency [2]: 7.43 µM (active)
Potency [1]: 5.9 µM (active)
Potency [3]: 4.18 µM (active)

CNC(=O)c1cccc(-c2ccc3c(N4CCOC[C@H]4C)nc(N4CCOC[C@H]4C)nc3n2)c1
Potency [2]: inactive
Potency [1]: 0.166 µM (active)

Cc1ccc([N+](=O)[O-])cc1S(=O)(=O)N(C)N=Cc1cnc2ccc(Br)cn12
Potency [2]: 0.209 µM (active)
Potency [1]: 0.0418 µM (active)

C=CC(=O)Nc1cccc(Nc2nc(NC3CCC(N(C)C)CC3)nc3c2ncn3C(C)C)c1 (stereo unspecified)
Potency [4]: 0.0074 µM (active)
Potency [2]: 0.0166 µM (active)
Potency [1]: 0.418 µM (active)

COc1cc2c(Nc3ccc(Cl)c(Cl)c3F)ncnc2cc1OCC1C[C@@H]2CN(C)C[C@H]2C1
Potency [4]: 7.43 µM (active)
Potency [1]: 4.18 µM (active)
Potency [3]: 18.7 µM (active)

O=C(Nc1cc2cc[nH]c2cn1)c1ccccc1
Potency [4]: 14.8 µM (active)
Potency [5]: 1.41 µM (active)
Potency [6]: 1.78 µM (active)
Potency [13]: 1.58 µM (active)
Potency [14]: 1.41 µM (active)
Potency [7]: 2.24 µM (active)
Potency [15]: 1.12 µM (active)
Potency [8]: 0.891 µM (active)
Potency [9]: 0.891 µM (active)
Potency [10]: 2 µM (active)
Potency [11]: 1.26 µM (active)
Potency [12]: 2 µM (active)

COc1ccc(C=Cc2cc(OC)c(OC)c(OC)c2)cc1NC(=O)[C@H](N)CO
Potency [2]: 0.0066 µM (active)
Potency [1]: 0.0053 µM (active)

O=C1NCCc2[nH]c(-c3ccncc3)cc21
Potency [2]: 13.2 µM (active)
Potency [1]: 4.18 µM (active)

Oc1cc(-c2nc(-c3ccccc3)[nH]c2-c2ccncc2)ccc1Cl
Potency [4]: inactive
Potency [2]: inactive
Potency [1]: inactive
Potency [5]: inactive
Potency [14]: inactive
Potency [7]: inactive
Potency [15]: inactive
Potency [9]: inactive
Potency [10]: inactive
Potency [11]: 17.8 µM (active)
Potency [12]: inactive

Cn1cc(C2=C(c3c4n(c5ccccc35)CCC(CN)C4)C(=O)NC2=O)c2ccccc21 (stereo unspecified)
Potency [4]: 20.9 µM (active)
Potency [2]: 20.9 µM (active)
Potency [3]: 20.9 µM (active)

CCN(CC)Cc1ccc2cc(COC(=O)Nc3ccc(C(=O)NO)cc3)ccc2c1
Potency [4]: 1.87 µM (active)
Potency [2]: 0.59 µM (active)
Potency [1]: 3.72 µM (active)
Potency [3]: 0.526 µM (active)
Potency [5]: 3.55 µM (active)
Potency [6]: 6.31 µM (active)
Potency [13]: 6.31 µM (active)
Potency [14]: 6.31 µM (active)
Potency [7]: 10 µM (active)
Potency [15]: 3.55 µM (active)
Potency [8]: 1 µM (active)
Potency [9]: 1.78 µM (active)
Potency [11]: 7.94 µM (active)
Potency [12]: 7.08 µM (active)

COc1cc(C(=O)NC2CCN(C)CC2)ccc1Nc1ncc2c(n1)N(C1CCCC1)CCC(=O)N2C(C)C
Potency [4]: 2.35 µM (active)
Potency [3]: 1.87 µM (active)

COc1cc(C=CC(=O)CC(=O)C=Cc2ccc(O)c(OC)c2)ccc1O
Potency [4]: 10.8 µM (active)
Potency [2]: 8.55 µM (active)
Potency [1]: 21.5 µM (active)
Potency [3]: 9.59 µM (active)

CC[C@]12C=CCN3CC[C@@]4(c5cc([C@@]6(C(=O)OC)C[C@H]7C[C@@H](C(C)(F)F)CN(Cc8c6[nH]c6ccccc86)C7)c(OC)cc5N(C)[C@H]4[C@@](O)(C(=O)OC)[C@H]1OC(C)=O)[C@@H]32
Potency [3]: 0.0059 µM (active)

CCOC(=O)N1CCN([N+]([O-])=NOc2ccc([N+](=O)[O-])cc2[N+](=O)[O-])CC1
Potency [4]: 10.5 µM (active)
Potency [2]: 6.62 µM (active)
Potency [3]: 11.8 µM (active)

COc1ccc(Nc2cc(-c3cnc(N)nc3)nc(N3CCOCC3)n2)cn1
Potency [4]: inactive
Potency [1]: 4.18 µM (active)

COC1=C2C[C@@H](C)C[C@H](OC)[C@@H](O)[C@@H](C)C=C(C)[C@H](OC(N)=O)[C@@H](OC)C=CC=C(C)C(=O)NC(=CC1=O)C2=O
Potency [4]: 11.8 µM (active)
Potency [2]: 8.33 µM (active)
Potency [3]: 20.9 µM (active)
